Measurements as given in PubChem BioAssay AID485313 (National Center for Advancing Translational Sciences (NCATS), 2010).
Screen size: about 320,000 compounds; about 7,600 (2.4%) were called active. Not shown: some 3% with an inconclusive outcome. This is one part of a sample in which actives are shown more often than they occur. The call rests on the fitted dose curve; in most records, active means well fitted activation curve with a large enough effect; inconclusive means small, poorly fitted or top-dose-only effect; inactive means no such curve, though single readings can be large or run the other way.

Experiment: qHTS Assay for NPC1 Promoter Activators; further: nearly all actives have a fitted effect of over 60% in size;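 on activation: reporter is driven by a mutant NPC1 promoter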
Conditions: Huh7 NPC1 promoter luciferase reporter, 24 h; series mostly up to 9.22 µM
In short: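 Stably transfected Huh7 (NPC1 promoter→luciferase), 1500 cells/well in Opti-MEM + 10% FBS, 2 h settle, then compound 24 h at 37 °C. Luminescence after 10 min with Amplite reagent.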
Potency means the concentration at half of the fitted maximal effect.

Potency, active:
Cc1ccc(-c2csc(-c3c[nH]c4ccccc34)n2)cc1 1000 nM
CN(C)c1ccc(-c2nnc(-c3cccnc3)o2)cc1 1120 nM
Cc1cc(N/C=C\C(=O)c2ccc(Cl)c(Cl)c2)no1 2510 nM
CCCCOc1ccc(-c2nnc(-c3ccco3)o2)cc1 1580 nM
NC(=O)CSc1nnc(NC(=O)c2ccc3ccccc3c2)s1 3160 nM
Cc1ccccc1-n1c(C)cc(/C=C2\NC(=O)NC2=O)c1C 3550 nM
CN(C)S(=O)(=O)c1ccc2oc(SCC(=O)Nc3ccccc3F)nc2c1 3160 nM
Cc1ccc(OCc2cc(C(=O)N(C)CCc3ccccc3)no2)cc1C 2820 nM
Cc1ccc(-c2cn3cc([N+](=O)[O-])ccc3n2)cc1 501 nM
COc1ccc(CN2C(=O)C(C)S/C2=N/N=C/c2ccco2)cc1 (stereo not given) 3160 nM
COc1ccc(C2=Nc3cc(C)ccc3OC2)cc1 891 nM
Clc1ccc(-c2cc(-c3ccccn3)on2)c(Cl)c1 100 nM
COc1ccc(C(=O)NCCSc2ccccc2C)cc1 1260 nM
NC(=O)Cc1ccc2sc(-c3ccccc3)nc2c1 3550 nM
O=C(Nc1ccccc1Cl)c1ccc2nsnc2c1 2240 nM
CC(=O)Nc1cccc(-c2csc(Nc3cccc(C)n3)n2)c1 708 nM
N#Cc1c(NC(=O)C2CCCO2)sc2c1CCCCC2 (stereo not given) 3550 nM
CC(=O)c1sc(NC(=O)c2ccc(C)cc2)nc1C 1580 nM

Potency, inactive:
CC(=O)Nc1ccc(S(=O)(=O)NC(C)C(=O)OCCOc2ccc(F)cc2)cc1 (stereo not given)
Cc1nnc(NC(=O)c2ccc3nccnc3c2)s1
COc1ccc(S(=O)(=O)N2CCOCC2)cc1NC(=O)Cc1c(F)cccc1Cl
COC(=O)c1ccc(COC(=O)CNC(=O)c2cccc(OC)c2)o1
CC(=O)Nc1cccc(-c2nc3ccccc3s2)c1C
Cc1ccc(C)c(NC(=O)c2ccc3nccnc3c2)c1
CC1CC(C)CN(C(=O)COC(=O)c2ccc3ncsc3c2)C1 (stereo not given)
Cc1ccc(-c2noc(CC(c3ccccc3)c3ccccc3)n2)cc1
COc1ccc(CNC(=O)c2ccc(Br)s2)cc1OC
CC(C)(C)OC(=O)N/N=C/c1ccc(C(=O)O)cc1
CCc1ccccc1OCC(=O)Nc1ccc(C)c(S(=O)(=O)N2CCCCCC2)c1
Cc1cc(CO)nn1-c1ccc([N+](=O)[O-])cc1
COc1ccc(CSc2nnnn2-c2ccc(O)cc2)cc1F
CCOC(=O)c1cn(CC(=O)Nc2ccc(C(C)C)cc2)nn1
CCN(C(=O)CSc1ncnc2sccc12)c1c(N)n(Cc2ccccc2)c(=O)[nH]c1=O
Cc1ccc(-c2noc(CSc3nnc(-c4cccs4)n3C)n2)cc1
COc1cc(-c2nnn(CC(=O)NCc3ccccc3)n2)cc(OC)c1OC
CN(C(=O)COC(=O)CCCc1c[nH]c2ccccc12)c1c(N)n(Cc2ccccc2)c(=O)[nH]c1=O
CC1(C)C(c2cccs2)=[N+]([O-])C2(CCCCC2=O)N1O (stereo not given)
COCCN(Cc1ccccc1)C(=O)Cc1ccc(S(=O)(=O)N2CCOCC2)s1
CCOc1ccc(NC(=O)CN(C)C(=O)CCSc2ccc(F)cc2)cc1OCC
CCOC(=O)c1ccc(N/C(=N/S(=O)(=O)c2ccccc2)c2ccccc2)cc1
Cc1ccc(C)c(OCC(=O)NNC(=O)C2CCC2)c1
CN(CC(=O)Nc1ccc(Cl)cc1)CC(=O)Nc1cccc2ccccc12
O=C(CSc1ccccc1)Nc1cccc(S(=O)(=O)N2CCCCC2)c1
O=C(CNC(=O)c1ccc2ccccc2c1)Nc1ncccc1O
CC(OC(=O)/C=C/c1ccccc1)C(=O)NC1CCCCC1C (stereo not given)
Cc1ccccc1NC(=O)Cc1nc(COC(=O)c2ccc(C(F)(F)F)cc2)cs1
COc1cccc(C(=O)OCC(=O)c2[nH]c(C)c(C(C)=O)c2C)c1
O=C(c1ccc(Cl)nc1)N1CCN(S(=O)(=O)c2ccc3c(c2)OCCO3)CC1
COc1ccc(S(=O)(=O)N2CCN(CC(=O)NCC3(N4CCOCC4)CCCCC3)CC2)cc1
COc1ccc(Cl)cc1C(=O)OCC(=O)NCc1cccs1
CCOc1ccc(S(=O)(=O)N2CCC(C(=O)NCC(=O)Nc3cccc(Cl)c3C)CC2)cc1
COc1ccc2nc(C)cc(Nc3cccc(C(=O)O)c3)c2c1
COc1ccccc1/C=C/C(=O)OCC(=O)NC1CCCCCC1
Cc1ccc(NC(=O)CN(C)C(=O)COC(=O)c2nccnc2N)cc1
CC(=O)Nc1cccc(Nc2nc(-c3cccs3)nc3ccccc23)c1
O=C(O)c1cccc(S(=O)(=O)N2CC=C(c3ccccc3)CC2)c1
CCOc1ccc(NC(=S)N2CCC(NC(=O)c3ccccc3)CC2)cc1
O=C(COC(=O)c1ccccc1Cl)NC1CCCCCCC1
O=C(O)c1[nH]c2ccccc2c1C(c1cccc(O)c1)c1c(C(=O)O)[nH]c2ccccc12
O=C(CN1CCN(S(=O)(=O)/C=C/c2ccccc2)CC1)Nc1ccc(N2CCOCC2)cc1
O=C1COc2ccc(C(=O)CSc3ccc(Br)cc3)cc2N1
CS(=O)(=O)c1ccc2nc(NC(=O)c3ccc(Cl)nc3)sc2c1
CCn1c(SCC(=O)Nc2ccc3c(c2)OCCO3)nnc1-c1ccncc1
COc1ccc(-c2nn(-c3ccccc3)cc2/C=C\C(=O)Nc2ccc(C(=O)O)cc2)cc1
COc1ccc(Br)cc1C(=O)NC(=S)Nc1cc(-c2nc3ccccc3[nH]2)ccc1C
COc1cc(/C=N\Nc2ccc([N+](=O)[O-])cn2)ccc1OCC(=O)O
COc1ccc(S(=O)(=O)N2CCOCC2)cc1NC(=O)CSc1cc(C)ccc1C
O=C(CCc1nc(-c2ccccc2)no1)Nc1cccc(C(=O)NC2CC2)c1
Cc1nc(SCC(=O)NC2CCCCC2C)c(C#N)c(C)c1C (stereo not given)
CCOc1ccc(NS(=O)(=O)c2ccc(Cl)c(C(=O)N(C)Cc3cccnc3)c2)cc1
c1ccc(CCc2nc(-c3ccncc3)no2)cc1
O=C(OCC(=O)N1CCN(C(=O)c2ccco2)CC1)c1ccc(Cl)c(Cl)c1
Cc1c(CCC(=O)O)c(=O)oc2cc3occ(-c4ccccc4)c3cc12
Cc1cccc(C)c1-n1c(C)cc(/C=C2\C(=O)NN(c3ccccc3)C2=O)c1C
O=C(C1CCC1)N1CCN(S(=O)(=O)c2ccc([N+](=O)[O-])cc2)CC1
COCC1CCCN(Cc2nc(-c3ccc4c(c3)OCO4)no2)C1 (stereo not given)
Cc1ccccc1NC(=S)NNC(=O)c1cccc(Br)c1
CCN(CC)c1ccc(C(=O)N/N=C/c2ccc(N3CCOCC3)cc2)cc1
O=C(CSC(=S)N1CCOCC1)c1cc(Br)cc(Br)c1O
COc1cccc(NC(=O)COC(=O)/C=C/c2ccco2)c1
CSCC[C@H](NC(=O)NC1CCCC1)C(=O)O
COc1ccc(NS(=O)(=O)c2cc(C(=O)Nc3ccccc3C(=O)O)ccc2C)cc1
CCOc1ccc(C(=O)NCC(=O)N2CCN(c3ccc(C(F)(F)F)cn3)CC2)cc1
O=C(CCc1nc2sc3c(c2c(=O)[nH]1)CCCC3)NCC(=O)Nc1ccccc1Br
COC(=O)CSc1nnc(-c2cccnc2)o1
Cc1cc(C(=O)OCC(=O)Nc2nnc(C(C)C)s2)c2ccccc2n1
Cc1ccc(C(=O)Cn2cc([N+](=O)[O-])nc2C)cc1
Cc1ccccc1-c1n[nH]c(=S)n1C
CCCc1ccc(C(=O)COC(=O)CN2C(=O)NC3(CCCCC3C)C2=O)cc1 (stereo not given)
CCn1ccnc1CN(C)C(=O)c1ccc2nc(Cc3ccc(OC)cc3)oc2c1
O=C(CSc1ccccc1)Nc1cccc(S(=O)(=O)N2CCOCC2)c1
COc1cccc(NC(=O)CN(C)CC(=O)c2c(N)n(Cc3ccccc3)c(=O)n(C)c2=O)c1
CC(C(=O)N1CCc2ccccc21)N(C)CC(=O)Nc1ccc(F)cc1 (stereo not given)
CCc1nc(SCC(=O)NNC(=O)c2ccc(C)cc2)c2ccccc2n1
COc1ccccc1C(=O)Nc1ccc(OCC(=O)N2CCCCC2)cc1
N/C(=N\OC(=O)c1cc(-c2ccccc2)nc2ccccc12)c1ccncc1
CCN(CC(=O)Nc1ccccc1OC)C(=O)CC1CC2CCC1C2 (stereo not given)
O=C(Nc1cccc(F)c1)NC1CCCc2ccccc21 (stereo not given)
COc1ccccc1S(=O)(=O)NCc1ccc(C(=O)N(C)Cc2ccc(F)cc2)cc1
O=C(Nc1ccc(Br)cn1)c1ccc([N+](=O)[O-])o1
CC(=O)NC(c1cccs1)c1cc(Br)c2cccnc2c1O (stereo not given)
COc1ccc(CCNC(=O)COC(=O)C2CC2C)cc1 (stereo not given)
Cn1c(SCC(=O)Nc2ccc(N3CCOCC3)cc2)nnc1C(F)(F)F
O=C(OCC(=O)N1CCc2ccccc21)C1CCCN1S(=O)(=O)c1ccc(Cl)cc1 (stereo not given)
Cc1cc([N+](=O)[O-])ccc1NC(=O)C1CCCO1 (stereo not given)
